Source: PubChem BioAssay
JMJD2E inh: blocks human JMJD2E demethylase activity; B2RXH2; JMJD2E catalytic domain, FDH-coupled NADH fluorescence (FDH is formaldehyde dehydrogenase); Potency, µM (doses to about 57.1 µM), most hits filed as inhibitors; 1.6% of 230,000 active; further: nearly all actives have a fitted effect of over 50% in size
Target sequence (B2RXH2 1-337 limits assumed): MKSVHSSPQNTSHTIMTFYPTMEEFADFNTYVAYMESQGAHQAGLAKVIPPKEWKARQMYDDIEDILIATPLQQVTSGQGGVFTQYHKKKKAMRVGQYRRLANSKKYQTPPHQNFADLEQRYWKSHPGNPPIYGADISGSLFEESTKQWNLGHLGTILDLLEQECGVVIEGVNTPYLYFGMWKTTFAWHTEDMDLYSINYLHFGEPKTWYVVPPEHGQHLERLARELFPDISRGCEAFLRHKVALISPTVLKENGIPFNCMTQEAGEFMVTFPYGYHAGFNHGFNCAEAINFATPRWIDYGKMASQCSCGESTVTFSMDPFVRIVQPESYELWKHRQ
ALDH1A1 block: ALDH1A1 (human) enzyme inhibition; AID 1030; Potency, µM (doses to about 75.3 µM), hits mostly inhibitors; P00352; Purified ALDH1A1, NADH fluorescence, propionaldehyde substrate; 7.3% of 220,000 active
NPSR antagonist: neuropeptide S receptor (human) antagonism, cAMP. Potency, µM (doses to about 38.3 µM), most hits filed as inhibitors. CHO-NPSR cells, cAMP TR-FRET, antagonist mode. 1% of 220,000 active. Q6W5P4; active means well fitted curve in the direction sought with a large enough effect; inconclusive means small, poorly fitted or top-dose-only effect, or another doubt; inactive means no such curve, though single readings can be large; an effect the other way counts as inactive or inconclusive; further: nearly all actives have a fitted effect of over 50% in size
Target sequence (Q6W5P4 whole entry, looked up): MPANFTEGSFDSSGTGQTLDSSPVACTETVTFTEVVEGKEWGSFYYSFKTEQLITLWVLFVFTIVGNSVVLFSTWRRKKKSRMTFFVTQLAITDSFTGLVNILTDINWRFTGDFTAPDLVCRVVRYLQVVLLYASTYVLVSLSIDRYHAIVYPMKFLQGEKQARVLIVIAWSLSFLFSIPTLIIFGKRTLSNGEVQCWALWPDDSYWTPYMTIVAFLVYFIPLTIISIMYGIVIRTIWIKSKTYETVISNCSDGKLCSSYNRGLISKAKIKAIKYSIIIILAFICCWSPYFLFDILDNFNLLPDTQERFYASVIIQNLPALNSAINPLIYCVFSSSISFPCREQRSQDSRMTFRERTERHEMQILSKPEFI
Coupling enz: counter-screen for Giardia aldolase inhibitors: coupling enzyme system. coupling enzyme system counterscreen, AmpLite Red fluorescence. activity change, negative = inhibition, % at 58.2 µM, hits read low. 0.67% of 290,000 active. AID 2472; in the data active means activity change below about -30%
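Counterscreen of the coupled detection system alone, without aldolase: glyceraldehyde-3-phosphate coupling enzymes plus AmpLite Red readout. Compounds at 57.5 uM final, 10 min RT preincubation, 20 min RT reaction, fluorescence 525/598 nm.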
Sfp inh: blocks B. subtilis Sfp PPTase activity. 3.5% of 310,000 active. Biochemical Sfp PPTase activity, qHTS. Potency, µM, hits mostly inhibitors. AID 1490. Q9F4F7; active means well fitted curve in the direction sought with a large enough effect; inconclusive means small, poorly fitted or top-dose-only effect, or another doubt; inactive means no such curve, though single readings can be large; an effect the other way counts as inactive or inconclusive;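 further: the enzyme is Sfp with the accession as filed and its product quenches rhodamine fluorescence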
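Buffer: 50 mM Hepes-Na pH 7.6, 10 mM MgCl2, 0.01% Nonidet P-40, 0.01% BSA. Enzyme 15 nM, pre-exposed to compound 15 min; substrates then added and fluorescence change tracked over 30 min.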
GoLoco inh red: blocks human Gai1 binding to RGS12 GoLoco peptide, red readout; P63096; 0.44% of 230,000 active; AID 880; Potency, µM (titrated, usually from 61.6 µM), hits mostly inhibitors; Gai1:RGS12 GoLoco peptide FP, rhodamine, 10 min; active means well fitted inhibition curve with a large enough effect, not every such curve was filed as active; inactive means no such curve, though single readings can be large or run the other way; further: nearly all actives have a fitted effect of over 30% in size
Hits are given with their value; . = inactive; ? = inconclusive; / = no result shown; ! = not active in a repeat; [ ] = dose if it differs, or a comment. Compounds with a hit are over-represented: about 8.5% of the library has one in this group of screens. Unless noted, the call rests on the fitted dose curve; in most records, active means well fitted inhibition curve with a large enough effect (not every such curve was filed as active); inconclusive means small, poorly fitted or top-dose-only effect, or another doubt; inactive means no such curve, though single readings can be large or run the other way.

SMILES	JMJD2E inh	ALDH1A1 block	NPSR antagonist	Coupling enz	Sfp inh	GoLoco inh red
Cn1cnnc1SCC(=O)c1cccc([N+](=O)[O-])c1	.	?	.	.	.	.
COc1ccc(N2C(=O)CC(Sc3nc4ccccc4s3)C2=O)cc1OC (stereo unspecified)	.	3.55µM	.	.	.	.
COc1ccc(C(=O)CSc2nnc(CNC(=O)c3ccco3)n2C)cc1	.	?	.	.	.	.
O=C(CCN1C(=O)COc2ccccc21)NCCC1=CCCCC1	.	32µM	.	.	.	.
CCOC(=O)c1ccc(N2CSC3=C(C#N)C(c4cccs4)CC(=O)N3C2)cc1 (stereo unspecified)	?	22.4µM	.	.	11.2µM	.
O=C(O)c1cn2c3c(ccc(Cl)c3c1=O)OCC2	/	/	/	.	.	/
CC1(C)CC(=O)C2=C(C1)OC(c1ccc(O)cc1)C(C#N)=C2N (stereo unspecified)	.	1.12µM	.	.	.	.
CCOC(=O)c1cn2ccc(C)cc2n1	?	.	.	.	.	.
CCOc1cccc(/C(O)=C2/C(=O)C(=O)N(CCN3CCOCC3)C2c2ccncc2)c1 (stereo unspecified)	.	22µM	.	.	.	.
Cc1ccc2nc(SCc3nnc(-c4cccs4)o3)[nH]c2c1	.	22.4µM	.	.	.	.
COc1cc(/C(C)=N\NC(=O)CSc2nc3ccccc3n2C)ccc1O	.	/	.	.	.	.
Cc1cccc2nc(CSc3nc4ccccc4o3)cn12	.	?	.	.	.	.
CN1C(=O)CC(Nc2cccc3cccc(N)c23)C1=O (stereo unspecified)	?	?	.	-41	.	.
COc1ccccc1Nc1nc(N)nc(CN2CCN(Cc3ccc4c(c3)OCO4)CC2)n1	.	/	.	.	?	.
Cc1ccc(Cn2c(=O)c3ccccc3n3nc(C)cc23)cc1	?	?	.	.	.	.
CC(C)n1c(=S)[nH]c2ccccc21	.	?	.	.	79.4µM	.
O=C(CSc1nc2ccccc2c2ccccc12)c1ccccc1	/	.[13.5 µM]	/	/	/	.[14.2 µM]
CCCCn1nnnc1SCC(=O)c1ccc(C)c(C)c1	.	7.9µM	.	.	.	/
Cn1cc(Br)c(-c2cccc(NC(=O)CCC(=O)O)c2)n1	.	.	.	.	.	.
O=C1CCNc2c(Cl)cccc21	.	/	.[7.67 µM]	.	.	4.5µM
Nc1cc(Cl)ccc1N1CCCCC1	.	.	.	.	.	.
Cc1cccc(C(=O)NC(=S)NNC(=O)COc2ccc(Cl)cc2)c1	.	9.5µM	.	.	?	.
CCOC(=O)c1c(CC(C)C)csc1NC(=O)CCl	.	8.9µM	?	.	.	.
COc1ccccc1N(C(=O)c1ccco1)C(C(=O)NC1CCCC1)c1ccc(N2CCOCC2)cc1 (stereo unspecified)	/	/	/	.	.	/
CN(C)CCn1c(=S)[nH]c2ncccc2c1=O	?	.	.	.	50.1µM	.
SMILES	JMJD2E inh	ALDH1A1 block	NPSR antagonist	Coupling enz	Sfp inh	GoLoco inh red
O=C(CSc1ccccn1)Nc1ccc2ccccc2c1	.	.	.	.	.	.
CSCC[C@@H](N)C(=O)O	/	.	/	/	.	.
CCCCC=O	/	.	/	/	/	.
CC(C)=C1C(=O)C(c2ccccc2)=C2CN3C(=O)N(CCc4ccccc4)C(=O)[C@]3(C)[C@H]21	.	.	/	.	.	.
S=C1SCN(Cc2ccco2)CN1Cc1ccco1	.	/	?	.	?	.
O=C(NC1CCCCCC1)c1cc2n(n1)C(C(F)(F)F)CC(c1ccco1)N2 (stereo unspecified)	.	.	.	.	.	.
CCn1c(O)c(C=Nc2ccccc2)oc1=S	.	20µM	.	.	?	.
C/C(CCC1CC(C)(C)OC1=O)=N\NC(N)=S (stereo unspecified)	.	/	.	.	44.7µM	.
CCOC(=O)C1(C)C=C(Nc2ccc(O)cc2)C(=O)N1c1ccc(O)cc1 (stereo unspecified)	.	3.55µM	.	-49.2	50.1µM	.
Cc1cc(C)c2oc(-c3ccc(C)c(NC(=S)NC(=O)/C=C/c4ccco4)c3)nc2c1	.	.	.	.	40µM	.
CCN(CC)S(=O)(=O)c1ccc2nnn(OCC(=O)Nc3cccc(C#N)c3)c2c1	.	14µM	.	.	.	.
NNC(=O)c1cccc(COc2ccc(Br)cc2)c1	.	0.631µM	.	.	.	.
COc1ccc(CN(C(=O)CNC(=O)c2ccco2)C(C(=O)NC2CCCC2)c2ccco2)cc1 (stereo unspecified)	.	0.4µM	.	.	.	.
COc1ccc2c(=O)c3c(=O)n(Cc4ccco4)c(-c4ccccc4)nc3oc2c1	.	22µM	.	.	32µM	.
CC(C)OC(=O)c1cccc(C(=O)Oc2ccccc2)n1	.	.	.	.	.	.
Cc1ccc(-n2cccn2)cc1	.	.	.	.	.	.
COc1cccc(/C=N/n2c(C3CCCCC3)n[nH]c2=S)c1O	/	/	/	.	79µM	/
NS(=O)(=O)c1ccc(NC(=S)NCc2ccccc2)cc1	.	20µM	.	.	56.2µM	.
CCOC(=O)c1c(NC(=S)Nc2ccc(Cl)cc2)sc(C)c1C	.	.	.	.	.	.
Cc1ccc(NC(=O)/C(=C/c2cccc(Br)c2)NC(=O)c2ccco2)cc1	?	?	.	.	.	.
NCCSS(=O)(=O)CCN	/	?	/	/	/	.[14.2 µM]
CCOc1cc(/C=N/NC(=O)c2cccc([N+](=O)[O-])c2)ccc1OS(=O)(=O)c1ccccc1	.	?	.	/	.	.
COc1ccc(N(CC(=O)NCc2ccncc2)S(=O)(=O)c2ccc(C)c([N+](=O)[O-])c2)cc1	.	/	.	.	.	.
COc1ccc(Cn2c(-c3ccco3)nc3c(c(=O)c4ccccc4n3C)c2=O)cc1	?	/	.	.	.	.
CC1(C(=O)O)NCCc2cc(O)c(O)cc21 (stereo unspecified)	/	?	/	/	56µM	.
Cc1ccc(C)c(NC(=O)C2CCCN(S(=O)(=O)c3ccc4[nH]c(=O)ccc4c3)C2)c1 (stereo unspecified)	/	/	/	.	.	/
S=C(NNc1cccc(Cl)c1)NC1CCCCC1	.	25µM	.	.	.	.
Cn1c(SCC(=O)C(C)(C)C)nnc1-c1ccncc1	.	?	.	.	.	.
